RMI-FANCM inh = disruptors of RMI1/RMI2 association with MM2 peptide – biochemical, fluorescence polarization, human, primary screen; RMI core complex with F-MM2 peptide; hits give low values; AID 1159607, 2016; FP signal (polarization) at 33 µM; 70,000 compounds, 0.58% hits; in the data active = FP signal below about 40
* hit, by the source's call; ! = not active in a repeat. Many of the other results were omitted from the sample, so hits are more common in it than they were.

SMILES	RMI-FANCM inh
O=C(CN1CCN(Cc2nc(-c3ccco3)cs2)CC1)N1CCOCC1	42
O=C(O)c1ccc2c(c1)OCCO2	53
COc1ccc(C(=O)N/N=C\c2c(C)nn(-c3ccccc3)c2N2CCCCC2)cc1OC	57
c1ccc(Oc2cccc(Oc3ccccc3)c2)cc1	58
N#C/C(=C\c1ccc(C#N)cc1)c1nc2ccccc2s1	71
C[n+]1c(-c2ccccc2)sc2c1-c1ccccc1C2	51
Cc1ccc(OCCN2CCN(c3c4c(c(C#N)c5nc6ccccc6n35)CCCC4)CC2)cc1	62
C=CCc1c(C)nc2c(-c3ccccc3)cnn2c1N1CCN(Cc2ccccc2)CC1	59
CCCCCCCCCCCCCCCC[N+](C)(C)C	34*
CCOC(=O)Cn1cnc2c(oc3nc(-c4ccccc4)cc(-c4ccccc4)c32)c1=O	71
CC(C)(C)c1ccc(S(=O)(=O)NCc2ccco2)cc1	55
CCOc1ccc2c(c1)=CC(=Cc1sc(=S)n(CC3CCCO3)c1O)C(=O)N=2 (configuration not stated)	23*
CCN1CCN(c2nc3ccccc3nc2C(C#N)S(=O)(=O)c2cccs2)CC1 (configuration not stated)	69
COCCN1CCCc2ccc(NS(=O)(=O)c3ccc(NC(C)=O)cc3C)cc21	59
COc1ccccc1NC(=O)N1CCn2cccc2C1c1ccc(Br)cc1 (configuration not stated)	56
COc1ccc(CC(=O)NCC(c2ccsc2)N2CCCC2)cc1 (configuration not stated)	64
CCOc1ccccc1NC(=O)CC1CCCCN1S(=O)(=O)c1ccc(F)cc1 (configuration not stated)	65
CCOc1ccc(-c2[nH]ncc2Oc2cccc(OC)c2)c(O)c1	59
O=C1C(=Cc2ccc(-c3ccc(C(F)(F)F)cc3[N+](=O)[O-])o2)C(=O)c2ccccc21	59
COC(OC)c1ccc2c(N)c(C(=O)Nc3ccc(C(F)(F)F)cc3)sc2n1	39*
COc1cc(OC)cc(C(=O)NCC(c2ccsc2)N2CCCC2)c1 (configuration not stated)	9*
O=C(CCc1ccc(O)cc1)N/N=C\C=C\c1ccccc1	58
COc1ccccc1N1CCN(CCNC(=O)C(=O)Nc2ccon2)CC1	64
Cc1ccc2cc(CCNC(=S)Nc3ccccc3Cl)c(=O)[nH]c2c1C	59
COc1ccc(Cl)cc1S(=O)(=O)N1CCN(c2ccc(-c3ccncc3)nn2)CC1	27*
SMILES	RMI-FANCM inh
COC(=O)N1CCc2c(sc(NC(=O)c3cccs3)c2-c2nc3ccccc3s2)C1	76
CC(c1ccccc1)N1C(=O)/C(=C\c2cccnc2)SC1=S (configuration not stated)	26*
COC(=O)c1sc2ccccc2c1NC(=O)c1ccc(Br)s1	85
CCOC(=O)c1ccc(N=Cc2cc(Cl)cc(Cl)c2O)cc1	24*
Cc1ccc(N2C(=O)C=CC2=O)c([N+](=O)[O-])c1	-7*
O=C1C([N+](=O)[O-])=C(O)c2cccc3cccc1c23	-1*
CCOC(=O)[C@H](CCc1ccccc1)N[C@H]1CCc2ccccc2N(CC(=O)O)C1=O	57
O=c1[nH]c(=S)c2c(n1Cc1ccco1)CCCC2	63
Cc1ncc(CO)c(/C=C2\Oc3cc(O)ccc3C2=O)c1O	85
O=C(Nc1ccc2oc(=O)ccc2c1)c1ccc(F)cc1	63
COCCNC(=O)Cc1cn(Cc2ccc(F)cc2)c2ccccc12	65
COCCNC(=O)Cc1csc(Nc2cccc(C(F)(F)F)c2)n1	47
CCN(CC)c1ccc(C=Nc2sc(C)c(C)c2C#N)cc1	68
CC(C)N1CCC(CNC(=O)c2ccc(Cl)c(Cl)c2)CC1	83
Oc1ccc(C=C(c2nnnn2-c2ccccc2)c2nnnn2-c2ccccc2)cc1	70
Cc1ccc(S(=O)(=O)CCC(=O)Nc2nnc(Cc3cccs3)o2)cc1	69
CCN1CCc2c(sc(NC(=O)CCS(=O)(=O)c3ccc(F)cc3)c2C(N)=O)C1	37*
O=C(CC1S/C(=N\N=C2CCCCC2)NC1=O)Nc1ccc([N+](=O)[O-])cc1 (configuration not stated)	60
O=C(OCCOc1ccc(Cl)cc1Cl)c1ccccc1Cl	57
COc1cccc(-n2c(Cc3cc(=O)[nH]c(=O)[nH]3)nnc2SCC(=O)NCc2ccco2)c1	60
CCOC(=O)c1ccc(-c2ccc(/C=C3\SC(=O)NC3=S)o2)cc1	-42
Cc1nc(-c2ccccn2)n[nH]1	63
COC(=O)c1ccccc1NC1=CC(=NS(=O)(=O)c2ccc(F)cc2)c2ccccc2C1=O	57
CCc1nnc(-c2ccc(NC(=O)c3ccc(F)cc3)cc2)o1	68
Cn1cnnc1SCc1cc(=O)c(OCC(=O)c2ccc(Cl)cc2)co1	53
SMILES	RMI-FANCM inh
N#Cc1c(N)nc(SCC(=O)c2ccc(O)c(O)c2)c(C#N)c1-c1ccc(OCc2ccccc2)cc1	14*
CCCCOc1ccc(N/C=C(\C#N)c2nc(-c3ccc(-c4ccccc4)cc3)cs2)cc1	67
Cc1ccc(-c2csc(/C(C#N)=C/Nc3ccc(Cl)c(C(F)(F)F)c3)n2)cc1	65
COc1ccc2sc(N(CCCN3CCOCC3)C(=O)c3cccc([N+](=O)[O-])c3)nc2c1	54
CCOC(=O)/C(C#N)=C/c1ccc(-c2cccs2)s1	82
CCOc1ccc(-c2cn3c(CC(=O)Nc4cccc(F)c4)csc3n2)cc1	62
CC(C)=NNC(=S)NC(C)(C)C	59
O=[N+]([O-])c1ccccc1-c1ccc(-c2nnc(-c3ccco3)o2)o1	25*
O=C1N=c2ccccc2=CC1=Cc1sc(=S)n(Cc2ccccc2)c1O	56
CC(=O)Nc1cccc(NC(=O)CSc2nc(CC(=O)NCCC(C)C)cs2)c1	66
O=C(CS(=O)(=O)c1ccc(Cl)cc1)Nc1ccc2c(c1)C(=O)NC2=O	51
Cn1nc2c(c1NC(=O)/C=C/c1cccs1)CCC2	37*
C(=N/Nc1nc2ccccc2s1)/c1ccco1	61
CN1C(=O)C2C(C1=O)N1C(c3ccco3)C3C(=O)N(C)C(=O)C3N1C2c1ccco1 (configuration not stated)	64
CN1C(=O)/C(=C\C=C\c2ccccc2)SC1=S	59
COC(=O)c1ccc2c(=O)n(CCC(=O)NCc3cccc(OC)c3)c(=S)[nH]c2c1	58
Cc1cc(NNC(=O)c2ccc([N+](=O)[O-])o2)c2ccccc2n1	46
COCCN1CCCc2ccc(NC(=O)c3cc(C)cc(C)c3)cc21	65
O=C(NCc1ccc2[nH]c3c(c2c1)CCCC3)c1cccs1	45
N#C/C(=C\c1ccc(-c2cccc(C(F)(F)F)c2)o1)C(N)=S	41
Nc1nc2ncc(C(=O)O)nc2c(=O)[nH]1	53
Cc1c(C)c(C)c(CSCC(=O)NNS(=O)(=O)c2ccc(F)cc2)c(C)c1C	52
COc1ccc(N2C(=O)c3ccc(C(=O)c4ccc5c(c4)C(=O)N(c4ccc(OC)cc4)C5=O)cc3C2=O)cc1	6*
Cc1cc(O)c2c(c1)Cc1cccc(O)c1C2=O	-15*
O=C(CSc1nccc(-c2cccs2)n1)N1CCOCC1	60
N/C(Cc1ccc(-c2csnn2)cc1)=N/OC(=O)c1ccc(C(F)(F)F)cc1	59

High-throughput results deposited in PubChem by Small Molecule Screening Facility, UW Madison.
